Experimental data as given in PubChem BioAssay (EPA / NIEHS).
Records with an inconclusive call do not appear. Active and inactive are the calls of the source. How the source made its calls, unless noted: active means hit-call score of the fitted dose curve at least 0.9, where 1 is the maximum; inactive means score below 0.9.

How the values were obtained:
[1] = CCTE_Shafer_MEA_dev_AB: CCTE's Alamar Blue Assay for Cytotoxicity in the Neural Network Formation Assay, Shafer Lab (AID 2284083; active means hit-call score of the fitted dose curve at least 0.9, where 1 is the maximum;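 further: resazurin reduction fluorescence as viability of cultured neurons; twelve days of exposure from plating with re-dosing on DIV 5 and 9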)
Summary of the method: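 Rat cortical primary cultures, 1.5 x 10^5 cells/well on MEA; continuous compound exposure over 12 days of network development, re-dosed with full medium change DIV 5 and 9. Alamar Blue fluorescence; loss of signal = cytotoxicity vs DMSO baseline.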

[2] = CCTE_Shafer_MEA_dev_mutual_information_norm: CCTE's Neural Network Formation Assay for Mutual Information Normalization, Shafer Lab (AID 2284091)
Summary of the method: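 Neurons from rat cortex were seeded at 1.5 x 10^5 cells/well onto PEI-coated MEAs in a laminin drop, then exposed to compound from day 0 for twelve days. Network recordings on four days gave mutual information, summarised by AUC relative to DMSO.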

[3] = CCTE_Shafer_MEA_dev_correlation_coefficient_mean: CCTE's Neural Network Formation Assay for Mean Correlation Coefficient, Shafer Lab (AID 2284093);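 on AC50: well mean pairwise spike train correlation integrated as AUC over recording days 5 to 12; potency fitted for loss of correlation relative to DMSO vehicle wells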
Summary of the method: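 Rat cortical cultures, 1.5 x 10^5 cells/well, dosed from day 0 for 12 days. Spontaneous spikes recorded DIV 5/7/9/12; electrode-pair correlation coefficients averaged, AUC taken. Fit in loss direction vs DMSO.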

[4] = CCTE_Shafer_MEA_acute_AB: CCTE's Alamar Blue Assay for Cytotoxicity in the Neural Acute Assay, Shafer Lab (AID 2284069; active means hit-call score of the fitted dose curve at least 0.9, where 1 is the maximum;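 further: active compounds lower the viability signal compared with DMSO wells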)
Summary of the method: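 Read-out: resazurin fluorescence (ex 544, em 590 nm) after CTB reagent at 1:6 dilution in fresh media. Cells: primary rat cortical neuron networks, DIV 13 or 15, chemically exposed on MEA plates; DMSO as negative control/baseline.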

[5] = CCTE_Shafer_MEA_acute_LDH: CCTE's Lactate Dehydrogenase Assay for Cytotoxicity in the Neural Acute Assay, Shafer Lab (AID 2284086; active means hit-call score of the fitted dose curve at least 0.9, where 1 is the maximum;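 further: active means LDH release rises above DMSO vehicle level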)
Summary of the method: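 Medium collected from MEA wells of primary rat cortical cultures (DIV 13 or 15) immediately after 40 min chemical exposure is assayed spectrophotometrically for lactate dehydrogenase activity. Endpoint fitted in positive direction versus DMSO.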

[6] = TAMU_PeakParms_SingleDonor1434_Chronotropy: Texas A&M University (TAMU) 1.5-hr Human Induced Pluripotent Stem Cell (iPSC)-derived Cardiomyocytes Calcium (Ca+2) Flux Assay for Cardiotoxicity: Chronotropy (changes in peak frequency) (AID 2284217); settings: actives raise or lower the signal
Summary of the method: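 iPSC-CMs, donor 1434; 4 conc (0.2–100 uM), 0.5% v/v DMSO, 90 min, 37C/5% CO2; Ca2+ flux fluorescence → peak.freq.avg; peak.freq.avg = 0 dropped; bidirectional fit vs DMSO; EC05 POD.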

[7] = CCTE_Mundy_HCI_Cortical_Synap_Neur_Matur_NeuriteSpotCountPerNeuriteLength: CCTE's Synaptogenesis and Neurite Maturation Assay in rat cortical cells for Neurite Spot Count per Neurite Length, Mundy Lab (AID 2284210)
Summary of the method: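 Read-out: synaptophysin puncta counted along MAP2-stained neurites, normalised to neurite length, by automated high-content imaging. Rat cortical cells; AraC DIV 5; chemical dosing DIV 7; termination DIV 12. DMSO baseline.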

[8] = CCTE_Mundy_HCI_Cortical_Synap_Neur_Matur_BPCount: CCTE's Synaptogenesis and Neurite Maturation Assay in rat cortical cells for Branch Point Count, Mundy Lab (AID 2284211)
Summary of the method: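 HCI read-out of branch points from MAP2/synaptophysin/Hoechst immunofluorescence; rat cortical cultures, AraC DIV 5, dosing DIV 7, fixed DIV 12; fit in positive direction vs DMSO baseline.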

[9] = CCTE_Mundy_HCI_Cortical_NOG_NeuriteCount: CCTE's Neurite Outgrowth Assay in rat cortical cells for Neurite Count, Mundy Lab (AID 2284212);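 further: cells fixed about two days after chemical exposure began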
Summary of the method: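 Rat cortical primary cells; compound added 2 h post-plating, 1/10 dilution of working solution. Anti-betaIII-tubulin/AF488 ICC; ArrayScan neurite count vs DMSO.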

[10] = CCTE_Mundy_HCI_Cortical_Synap_Neur_Matur_NeuriteLength: CCTE's Synaptogenesis and Neurite Maturation Assay in rat cortical cells for Neurite Length, Mundy Lab (AID 2284214)
Summary of the method: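 Cultures of rat primary cortical cells received chemical at DIV 7 and were fixed at DIV 12, after glial arrest with AraC at DIV 5. Neurite length was measured by automated imaging of MAP2 immunofluorescence.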

[11] = CCTE_Mundy_HCI_Cortical_Synap_Neur_Matur_NeuriteSpotCountPerNeuron: CCTE's Synaptogenesis and Neurite Maturation Assay in rat cortical cells for Neurite Spot Count per Neuron Count, Mundy Lab (AID 2284215)
Summary of the method: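 Developing rat cortical neurons, with glia suppressed by AraC, are exposed to chemicals from DIV 7 to DIV 12. Automated fluorescence imaging of MAP2-labelled neurites and synaptophysin puncta yields a count per neuron, normalised against DMSO wells.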

[12] = CCTE_Mundy_HCI_Cortical_Synap_Neur_Matur_SynapseCount: CCTE's Synaptogenesis and Neurite Maturation Assay in rat cortical cells for Synapse Count, Mundy Lab (AID 2284218)
Summary of the method: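 Cells were plated, allowed 2 hr to attach, treated with AraC at DIV 5, then exposed to chemicals from DIV 7 until DIV 12. After fixation and MAP2/synaptophysin immunolabelling, synapses per neuron were quantified by automated imaging against DMSO.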

[13] = CCTE_Mundy_HCI_hN2_NOG_NeuriteLength: CCTE's Neurite Outgrowth Assay in human hN2 cells for Neurite Length, Mundy Lab (AID 2284220; active means hit-call score of the fitted dose curve at least 0.9, where 1 is the maximum)
Summary of the method: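 Read-out is neurite length from high-content imaging of βIII-tubulin/Alexa Fluor-488-labelled neurons, referenced to DMSO controls.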

[14] = CCTE_Mundy_HCI_hN2_NOG_NeuronCount: CCTE's Neurite Outgrowth Assay in human hN2 cells for Neuron Count, Mundy Lab (AID 2284221; active means hit-call score of the fitted dose curve at least 0.9, where 1 is the maximum)
Summary of the method: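 Read-out is the number of betaIII-tubulin-positive neurons imaged by automated high-content analysis, with DMSO as negative control.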

[15] = CCTE_Mundy_HCI_Cortical_Synap_Neur_Matur_NeuriteCount: CCTE's Synaptogenesis and Neurite Maturation Assay in rat cortical cells for Neurite Count, Mundy Lab (AID 2284222);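 further: exposure from day 7 to day 12 in vitro with readout at day 12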
Summary of the method: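 Primary rat cortical cells were plated, treated with AraC at DIV 5, then exposed to chemicals from DIV 7 through DIV 12. After fixation and immunostaining for MAP2 and synaptophysin, imaging quantified neurites, with DMSO as the negative control.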

[16] = CCTE_Mundy_HCI_Cortical_NOG_NeuriteLength: CCTE's Neurite Outgrowth Assay in rat cortical cells for Neurite Length, Mundy Lab (AID 2284213)
Summary of the method: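 First, rat primary cortical cells were plated and, 2 h later, given test chemical as a 1/10 dilution. Finally, βIII-tubulin immunostaining enabled automated imaging of neurite length.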

Measured: AC50

COc1ccc(-n2nc(C(F)F)cc2-c2ccc(S(C)=O)cc2)cc1 (stereo not given)
inactive: [1] | [2] | [3]

CCCCCCCCCCCCc1ccccc1
inactive: [4] | [5]

On1ccccc1=S
inactive: [4] | [5]

CCCCCCc1ccc(O)cc1O
inactive: [5] | [6]

CC[C@H](C)C(=O)O[C@H]1C[C@@H](C)C=C2C=C[C@H](C)[C@H](CC[C@@H]3C[C@@H](O)CC(=O)O3)[C@H]21
active: [1] 10 µM | [3] 0.0169 µM
inactive: [2]

Cc1[nH]cnc1C[C@H]1CCc2c(C)c3ccccc3n2C1=O
inactive: [4] | [5]

CC[C@H]1CC[C@H](NCc2cc3c(cc2OC)[C@H]2C[C@H]2C(=O)N3C)[C@H](c2ccccc2)N1
inactive: [4] | [5]

CC(C)=CCCC(C)=CC=O
inactive: [4] | [5]

O=C(O)c1cc(N=Nc2ccc(S(=O)(=O)Nc3ccccn3)cc2)ccc1O
inactive: [4] | [5]

O=C1CCC(N2C(=O)c3ccccc3C2=O)C(=O)N1 (stereo not given)
not listed: [1] | [4] | [5] | [16]
inactive: all other assays above

CC[C@H]1OC(=O)[C@H](C)[C@@H](O[C@H]2C[C@@](C)(OC)[C@@H](O)[C@H](C)O2)[C@H](C)[C@@H](O[C@@H]2O[C@H](C)C[C@H](N(C)C)[C@H]2O)[C@](C)(O)C[C@@H](C)C(=O)[C@H](C)[C@@H](O)[C@]1(C)O
not listed: [6] | [13] | [14]
inactive: all other assays above
